High-throughput results deposited in PubChem BioAssay by National Center for Advancing Translational Sciences (NCATS).
Shown is part of a subset that was picked to be rich in hits.
TDP1 cell CPT – growth inhibition of DT40 Tdp1-/-;hTDP1 cells with camptothecin (screen for TDP1 inhibitors); chicken DT40 Tdp1-/-;hTDP1 cells + 20 nM CPT, ATP luminescence, 48 h; Potency, µM (doses to about 46.2 µM), without a hit: at the top dose activity change, negative = growth inhibition, hits mostly inhibitors; hit rate 12% among 420,000; AID 686979; note: potency is the fitted concentration of half-maximal effect; nearly all actives have a fitted effect of over 55% in size
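Chicken DT40 Tdp1-/- cells stably complemented with human TDP1 were seeded at 400 cells/well in medium containing 20 nM camptothecin, exposed to pin-transferred compounds, and grown at 37 °C for at least 48 hr. Viability was read as ATP luminescence.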
ALOX12 inh – ALOX12 (human) lipoxygenase inhibition; purified 12hLO, xylenol orange hydroperoxide absorbance; AID 1671190; P18054; hit rate 1.1% among 580,000; Potency, µM (highest dose often 108 µM), without a hit: at the highest dose activity change, negative = inhibition, most hits filed as inhibitors; note: potency is the fitted concentration of half-maximal effect
Target sequence (P18054 whole entry, looked up): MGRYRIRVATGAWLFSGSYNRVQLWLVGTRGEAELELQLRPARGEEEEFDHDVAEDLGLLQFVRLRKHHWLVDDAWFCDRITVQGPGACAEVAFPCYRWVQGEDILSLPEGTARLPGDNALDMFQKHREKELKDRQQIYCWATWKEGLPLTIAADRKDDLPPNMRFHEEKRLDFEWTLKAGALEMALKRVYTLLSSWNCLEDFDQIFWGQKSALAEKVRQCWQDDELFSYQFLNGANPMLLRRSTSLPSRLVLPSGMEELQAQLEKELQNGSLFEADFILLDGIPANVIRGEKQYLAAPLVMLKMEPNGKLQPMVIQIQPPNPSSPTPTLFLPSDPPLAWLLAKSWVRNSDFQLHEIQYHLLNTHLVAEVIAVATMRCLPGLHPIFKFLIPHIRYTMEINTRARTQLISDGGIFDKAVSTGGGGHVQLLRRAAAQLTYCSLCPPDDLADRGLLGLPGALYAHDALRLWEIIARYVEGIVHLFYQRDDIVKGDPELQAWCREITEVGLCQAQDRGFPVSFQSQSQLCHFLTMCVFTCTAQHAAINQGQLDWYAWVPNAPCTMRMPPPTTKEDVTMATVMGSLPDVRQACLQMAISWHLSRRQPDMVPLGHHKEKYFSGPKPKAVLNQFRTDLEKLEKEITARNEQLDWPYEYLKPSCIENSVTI
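Purified human 12hLO at 150 nM in 25 mM Hepes, 0.01% Triton X-100, pH 7.0, preincubated 15 min at room temperature with compound. Reaction started with 40 uM arachidonic acid, 30 min at room temperature. Hydroperoxide measured by Fe-xylenol orange, 573/405 nm absorbance ratio.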
HT1080 IDH1KD tx – toxicity to HT-1080 IDH1 knockdown cells (counter line); hit rate 2% among 360,000; HT-1080 IDH1 knockdown viability, ATP luminescence, 48 h; Potency, µM (top dose mostly 46.1 µM), inactives show at the highest dose activity, negative = toxicity, usual class: cytotoxic;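 note: potency is the fitted concentration of half-maximal effect; 0% = DMSO wells and -100% = cell-free medium wells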
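After a 2 h attachment period, IDH1KD HT-1080 cells took pin-transferred compound for 48 h at 37 °C; ATP-based luminescence after 10 min room-temperature reagent incubation reported viability.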
HT1080NT lethal – kills 2HG-producing HT-1080-NT fibrosarcoma cells | HT-1080-NT fibrosarcoma viability, CellTiter-Glo ATP luminescence, 48 h | Potency, µM (series often up to 46.1 µM), inactives show at the top dose activity, negative = less viability, actives largely listed as cytotoxic | hit rate 1.6% among 360,000 | AID 686970;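 note: NT is the 2HG producing partner of a matched IDH1 knockdown line; potency is the fitted concentration of half-maximal effect; 0% = DMSO-treated cells and -100% = media-only wells without cells; nearly all actives have a fitted effect of over 55% in size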
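Read-out is CellTiter-Glo luminescence after 10 minutes at room temperature, following 48 hours' compound treatment of HT-1080-NT cells (750 cells/well, RPMI, 5% FBS, 37 degrees C).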
DT40 TDP1 no CPT – qHTS for Inhibitors of human tyrosyl-DNA phosphodiesterase 1 (TDP1): qHTS in cells in absence of CPT; DT40 Tdp1-/- hTDP1 cells, no CPT, ATP luminescence, 48 h; hit rate 15% among 420,000; Potency, µM (titrated, usually from 46.2 µM), for the others: top-dose activity change, negative = growth inhibition, usual class: inhibitors; note: potency is the fitted concentration of half-maximal effect; nearly all actives have a fitted effect of over 55% in size
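Seeded 400 DT40-hTDP1 cells/well (vehicle DMSO, no 20 nM CPT); pinned compounds; ≥48 hr at 37 °C; CellTiter-Glo luminescence as viability measure.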
IL-1B inflam inh – inhibitors of inflammasome signaling (IL-1 beta secretion); hit rate 4.7% among 360,000; THP-1 LPS/ATP IL-1B secretion, AlphaLISA, 16 h; active compounds read low; AID 743279; activity change, % at 57.5 µM; in the data active = activity change below about -50%; inconclusive = mostly about -30% to -49%
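Secreted IL-1B measured by AlphaLISA bead assay after 16 h compound exposure of THP-1 cells; compounds (final up to 57.5 uM) added 1 h before LPS (250 ng/mL) and ATP (1.25 mM) stimulation; lower signal means less secretion.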
* marks the source's active call; other numbers are inactive results; [ ] = dose if it differs, or a comment. Unless noted, calls come from the whole dose curve; as a rule, active = well fitted curve in the direction sought with a large enough effect; inconclusive = small, poorly fitted or top-dose-only effect, or another doubt; inactive = no such curve, though single readings can be large; an effect the other way counts as inactive or inconclusive. Unless noted, % is set by controls: 0 for no effect and ±100 for the full control effect.

Screening Clc1ncnc2scc(C3COc4ccccc4O3)c12 (configuration not stated) returned TDP1 cell CPT inconclusive, ALOX12 inh -6.3%, HT1080 IDH1KD tx -16.7%, HT1080NT lethal -12.3%, DT40 TDP1 no CPT 16.4µM* and IL-1B inflam inh -55.3*.
COc1cccc(CC2(CO)CCCN(Cc3ccc(CO)o3)C2)c1 (configuration not stated) was read as TDP1 cell CPT -15.1%, ALOX12 inh -4.8%, HT1080 IDH1KD tx 1.1%, HT1080NT lethal 0.6%, DT40 TDP1 no CPT -3.3% and IL-1B inflam inh 19.8.
COc1cccc(CNC(=O)CSc2nc3ccccc3nc2Cc2ccc(C)cc2)c1OC was read as TDP1 cell CPT 0.2%, ALOX12 inh 4.9% and DT40 TDP1 no CPT -2.6%.
For COc1ccc(CN2C(=O)c3ccccc3C(/C=N/OCc3ccc(Cl)cc3)C2=O)cc1 (configuration not stated) the results were TDP1 cell CPT 13µM*, ALOX12 inh -2.4%, HT1080 IDH1KD tx inconclusive, HT1080NT lethal -29.6%, DT40 TDP1 no CPT 11.6µM* and IL-1B inflam inh 7.8.
Screening CCNc1ccc(Br)cc(C(=O)/C=C/c2ccc(Cl)cc2Cl)c1=O returned TDP1 cell CPT 10.3µM*, ALOX12 inh 7.08µM*, HT1080 IDH1KD tx inconclusive, HT1080NT lethal inconclusive, DT40 TDP1 no CPT 9.2µM* and IL-1B inflam inh -97.8*.
Cc1csc(CNC(=O)c2cnc3ccccc3n2)n1 was read as ALOX12 inh -7.2%.
For CC(=O)NCC1CCCN(Cc2cn(-c3ccccc3F)nc2-c2cc(C)sc2C)C1 (configuration not stated) the results were TDP1 cell CPT inconclusive, ALOX12 inh -9.0%, HT1080 IDH1KD tx -13.4%, HT1080NT lethal 3.8%, DT40 TDP1 no CPT -23.2% and IL-1B inflam inh -56.4*.
`CCN(c1ccccc1)S(=O)(=O)c1ccc2[nH]cc(C(=O)NC3CCCCC3)c(=O)c2c1` gave TDP1 cell CPT inconclusive, ALOX12 inh inconclusive and DT40 TDP1 no CPT 14.6µM*.
`CCCN1CCC2(CCN(C(=O)c3ccc(Cl)cc3)CC2)Oc2ccccc21` gave ALOX12 inh -5.6%.
Screening COc1ccccc1C(=O)N1CCN(Cc2ccc3c(c2)OCO3)CC1 returned TDP1 cell CPT -7.2%, ALOX12 inh 0.0%, HT1080 IDH1KD tx 7.7%, HT1080NT lethal 9.7%, DT40 TDP1 no CPT -13.5% and IL-1B inflam inh -57.3*.
Cc1ccc(CC(=O)NC2CCN(c3nnc4cccc(C)n34)CC2)cc1 was read as ALOX12 inh 56.9%.
`Cc1c(C)n(Cc2ccc(F)cc2)c2ccc(C(=O)NCCN3CCOCC3)cc12` gave TDP1 cell CPT inconclusive, ALOX12 inh inconclusive, HT1080 IDH1KD tx 0.0%, HT1080NT lethal -2.8%, DT40 TDP1 no CPT 16.4µM* and IL-1B inflam inh -9.3.
`CCc1cccc(CC)c1NC(=O)C1SC(=Nc2ccccc2C)C(c2nc3ccccc3s2)=C1N` (configuration not stated) gave TDP1 cell CPT inconclusive, ALOX12 inh 0.0%, HT1080 IDH1KD tx -12.7%, HT1080NT lethal -22.0%, DT40 TDP1 no CPT 23.1µM* and IL-1B inflam inh 6.0.
Screening Cc1cc(Nc2cccc(Cl)c2)c2ccccc2n1 returned TDP1 cell CPT 20.6µM*, ALOX12 inh 2.0%, HT1080 IDH1KD tx -1.7%, HT1080NT lethal -11.4%, DT40 TDP1 no CPT 23.1µM* and IL-1B inflam inh inconclusive.
C/[N+]([O-])=C\c1coc2ccccc2c1=O was read as TDP1 cell CPT 7.0%, ALOX12 inh 155.8%, HT1080 IDH1KD tx -1.8%, HT1080NT lethal -0.6%, DT40 TDP1 no CPT -14.7% and IL-1B inflam inh -5.7.
`COc1nc(N2CCCCCC2)nc(N2CCCCCC2)n1` gave TDP1 cell CPT inconclusive, ALOX12 inh 0.0%, HT1080 IDH1KD tx -19.1%, HT1080NT lethal -6.7%, DT40 TDP1 no CPT inconclusive and IL-1B inflam inh 26.0.
For CCc1sc(C(=O)Nc2ccccc2N2CCOCC2)cc1C the results were TDP1 cell CPT 23.1µM*, ALOX12 inh 8.9%, HT1080 IDH1KD tx 15.5%, HT1080NT lethal 11.0%, DT40 TDP1 no CPT inconclusive and IL-1B inflam inh -12.6.
COc1cccc(C(=O)N2CC3(Cc4ccccc4N(C(C)=O)C3)C2)c1 was read as ALOX12 inh -5.1%.
For CC(=O)c1ccc(N2CCN(C(=O)c3ccc(Cn4c(=O)[nH]c5ccccc5c4=O)cc3)CC2)cc1 the results were TDP1 cell CPT 10.3µM*, ALOX12 inh -15.4% and DT40 TDP1 no CPT 16.4µM*.
Screening COc1cc2c(cc1OC)C(C[C@H]1CN(C(=O)Nc3ccc(Cl)cc3)CC[C@H]1CC(=O)O)=NCC2 returned ALOX12 inh 11.1%.
CC12CCC3c4ccc(OCCCO)c([N+](=O)[O-])c4CCC3C1CCC2=O (configuration not stated) was read as ALOX12 inh -6.4%.
Screening Cc1ccccc1NC(=O)Cn1nnc(-c2ccc(N3CCOCC3)cc2)n1 returned TDP1 cell CPT -16.5%, ALOX12 inh 0.4%, HT1080 IDH1KD tx -20.1%, HT1080NT lethal 0.0%, DT40 TDP1 no CPT -13.0% and IL-1B inflam inh 15.0.
For CN(Cc1ccccc1)C(=S)NC(=O)c1ccc(-c2ccccc2)cc1 the results were TDP1 cell CPT 4.61µM*, ALOX12 inh -10.7%, HT1080 IDH1KD tx inconclusive, HT1080NT lethal -24.8%, DT40 TDP1 no CPT 4.61µM* and IL-1B inflam inh -8.2.
For COc1ccc(C2CC(c3cccc(C)c3)n3nc(N)nc3N2)cc1 (configuration not stated) the results were TDP1 cell CPT inconclusive, ALOX12 inh 417.0%, HT1080 IDH1KD tx -5.1%, HT1080NT lethal 13.7%, DT40 TDP1 no CPT -2.9% and IL-1B inflam inh -11.1.
For CC(=O)Nc1ccc(S(=O)(=O)Oc2ccc(N3C(=O)C4CCCCC4C3=O)cc2)cc1 (configuration not stated) the results were TDP1 cell CPT 16.4µM*, ALOX12 inh 0.0%, HT1080 IDH1KD tx -11.7%, HT1080NT lethal -17.2%, DT40 TDP1 no CPT 18.4µM* and IL-1B inflam inh 25.5.
Screening Cc1ccc(S(=O)(=O)Nc2ccccc2CNc2ccccn2)cc1 returned TDP1 cell CPT -7.0%, ALOX12 inh -16.6%, HT1080 IDH1KD tx -0.5%, HT1080NT lethal -0.4%, DT40 TDP1 no CPT inconclusive and IL-1B inflam inh 6.3.
For COc1ccc([C@@H]2CN(C(=O)CCc3ccsc3)C[C@H]2N(C)C)cc1 the results were ALOX12 inh 20.8%.
Nc1ncnc2c1c(-c1ccc(Oc3ccccc3)cc1)cn2C1CCCC1 was read as TDP1 cell CPT inconclusive, ALOX12 inh 1.1%, HT1080 IDH1KD tx 20.6µM*, HT1080NT lethal 23.1µM*, DT40 TDP1 no CPT 18.4µM* and IL-1B inflam inh 55.6.
